# High-throughput results as filed in PubChem BioAssay.
# Ecoli rRNA inh – selective bacterial rRNA inhibition in E. coli. E. coli WT GFP vs humanized-ribosome RFP mutants, fluorescence, 24 h; hits give low values; DMSO median 0, no signal -100. GFP signal change (wild-type ribosome), % (concentration not given with the values). AID 720706. hit rate 1.6% among 350,000;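 active = significant combined selectivity score with lowered wild-type GFP, culture density cut under 30%, mutant RFP and density less affected; inactive = any of these conditions unmet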
# DENV2 CPE – protects cells from dengue virus 2 cytopathic effect. DENV2-infected cells, cytopathic effect rescue, plate reader. CPE inhibition, % at 9.99 µM. hit rate 1.7% among 350,000; in the data active = CPE inhibition above about 20%, passing the limit was not always enough; tested in BHK-21 cells;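 note: 0% = median of neutral control wells and 100% = median of positive control wells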
# CaV13 ICDI inh – Disruptors of the CACNA1D IQ motif to Ca2+-dependent inactivation inhibitor domain association, primary screening, Förster resonance energy transfer in intact living …; hit rate 0.098% among 340,000; HEK cells, CFP/YFP FRET ICDI-IQ, plate reader, 10 min; percent FRET-ratio fall versus neutral wells; AID 743397; inhibition, % at 12.3 µM;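 active = mean replicate inhibition of at least 30% and at least 1% of replicates passing that level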;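 note: 0% = median of the neutral control wells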
# ERAP1 inh – inhibitors of human ERAP1 aminopeptidase | inhibition, % at 10.7 µM | recombinant ERAP1, Leu-AMC fluorescence, 60 min | hit rate 0.15% among 340,000 | AID 652197 | Q9NZ08;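 active = mean replicate inhibition of at least 30%, or all replicates individually reaching that 30% level; inactive = mean below 30% and not every replicate reaching it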;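 note: 0% = neutral control wells and 100% = L-leucinethiol positive control wells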
# INS-1E GSIS act – GLuc luminescence reporter in INS-1E cells, primary screen for activators of glucose-dependent secretion of insulin; INS-1E GLuc reporter insulin secretion, 2-3 h; activation, % at 16.6 µM; hit rate 0.61% among 370,000;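 active = lowest replicate activation of at least 40%, so every replicate reaches that level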;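 note: 0% = median of neutral control wells and 100% = median of IBMX positive control wells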
# PGC1a acetyl inh – modulators of PGC1a acetylation; U2OS PGC1a acetylation, AlphaScreen anti-acetyl-lysine; with virally co-expressed GCN5 acetyltransferase; inhibition, % at 15.6 µM; hit rate 0.17% among 350,000;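 active = every replicate shows inhibition of at least 40%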;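 note: 0% = neutral control wells and 100% = positive control wells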
# An asterisk follows results filed as active; . = no result shown; ! = not confirmed by another sample. Most compounds without a hit are left out; they make up all but 3.2% or so of the library.
SMILES,Ecoli rRNA inh,DENV2 CPE,CaV13 ICDI inh,ERAP1 inh,INS-1E GSIS act,PGC1a acetyl inh
CN(C)c1nc(=NCc2cccs2)ss1,-45,-2,-6,3,72*,.
Cc1cc(OC(C(=O)O)c2ccccc2)c2c(C)c(Cc3ccccc3)c(=O)oc2c1 (stereo not drawn),-24*,-1,9,5,-35,2
CN(c1ccccc1)c1nc(N)c([N+](=O)[O-])c(NC2CCCCC2)n1,3,1,-12,-8,39,.
Nc1ccc(Sc2nc3ccccc3[nH]2)cc1,-22*,-5,-5,0,0,5
CC(C)C#Cc1ccc([C@@H]2[C@H]3CN(C(=O)Cc4ccccc4)CC(=O)N3[C@H]2CO)cc1,-52,-10,.,-2,-17,6
CCOc1ccc(NC(=O)CCCN2C(=S)NC(C)(C)CC2C)cc1 (stereo not drawn),.,.,-2,.,-1,.
C[C@H]1CN([C@@H](C)CO)C(=O)Cc2cc(NC(=O)c3ccncc3)ccc2O[C@@H]1CN(C)C(=O)Nc1ccc2c(c1)OCO2,-1,-8,.,1,20,10
COCCNC(=O)/C(C#N)=C/C(C)=C/c1ccccc1,-22*,3,-15,-1,8,.
CN1[C@@H]2c3ccc(-c4ccccc4)c(=O)n3C[C@H]1[C@H](CO)[C@H]2C(=O)NCCc1ccccc1,-2,-4,.,1,7,.
O=C(C[C@@H]1C=C[C@H](NS(=O)(=O)c2ccc(F)cc2)[C@@H](CO)O1)N1CCN(c2ccccc2)CC1,-4,-1,.,0,4,1
CCCCCCCNC(=O)C1(CC2CC(c3cccc(Br)c3)=NO2)CCN(C(=O)C2(C)CC2)CC1 (stereo not drawn),-3,-15,-6,-1,-23,-15
COc1ccc(NC(=O)c2csc(C)c2)cc1OC,9,-4,-9,-2,57*,7
CC1=CCC[C@H]2[C@H](C1)C(=O)C[C@@H](C)[C@]2(C)CC/C(=C/CO)CO,-9,24*,.,-3,-4,-7
O=C(Nc1cc(F)ccc1F)N1CC(=O)N2[C@H](CO)[C@H](c3ccc(C#CC4CCCC4)cc3)[C@H]2C1,-20,3,.,.,-14,-7
CCc1ccc(OCC(=O)NC(=S)Nc2ccc(F)cc2)c(Br)c1,.,.,-7,.,59*,-5
CCn1c(SCc2ccccc2)nc2ccccc2c1=O,-32*,-7,-5,1,3,.
Cc1ccc(C2=NC3(CCCCC3)NC2=S)cc1,9,22*,-5,-1,14,.
O=C(c1ccccc1)c1ccccc1,8,-11,.,-1,.,8
COc1c(-c2ccc(O)cc2)oc2cc(O)cc(O)c2c1=O,-20*,7,.,3,6,-11
C[C@]12CCC(=O)C=C1CCC1C2CC[C@@]2(C)C1CCC21OCCO1 (stereo partly drawn),-54,-6,-6,-1,.,-6
C[C@@H]1CN([C@@H](C)CO)C(=O)CCCn2cc(nn2)CO[C@H]1CN(C)C(=O)Nc1cccc(F)c1,-1,87*!,-8,-3,10,4
CCCNC(=O)N1CC2(C1)[C@H](c1ccccc1)[C@@H](CO)N2CC1CCOCC1,0,24*,.,5,-3,-16
Cc1cccc(-c2ccc([C@H]3[C@H]4CN(C(=O)c5cnccn5)CC(=O)N4[C@H]3CO)cc2)c1,2,.,.,.,-9,.
C[C@@H]1CN([C@@H](C)CO)C(=O)c2cc(C#CC(C)(C)O)cnc2O[C@@H]1CN(C)Cc1cncnc1,2,23*,.,11,1,11
O=C(c1cccc(F)c1)N1C[C@H]2[C@@H](c3ccccc31)[C@@H](CO)N2C(=O)c1cccc(F)c1,-1,21*,.,0,-1,3
